The values below come from ChEMBL document CHEMBL3988442, “University of Dundee, Small-Polar-MMV Screening Library” (2021).

For some of these results: Entries with a potency or affinity are not part of this list.

What all share (set-up): scale not given: direction of the effect not stated beside the values
Test [1] concerns the target Protein translocase subunit SecA (Escherichia coli (strain K12)) (UniProt P10408). In words: Assay to Identify E. coli SecA ATPase Inhibitors. In kind it is functional. The settings on record: 30 µM.
The target in test [2] is T1, Ubiquitin-activating enzyme e1, putative (Leishmania donovani (strain BPK282A1)) (UniProt E9BSI1).
T1 sequence (whole entry): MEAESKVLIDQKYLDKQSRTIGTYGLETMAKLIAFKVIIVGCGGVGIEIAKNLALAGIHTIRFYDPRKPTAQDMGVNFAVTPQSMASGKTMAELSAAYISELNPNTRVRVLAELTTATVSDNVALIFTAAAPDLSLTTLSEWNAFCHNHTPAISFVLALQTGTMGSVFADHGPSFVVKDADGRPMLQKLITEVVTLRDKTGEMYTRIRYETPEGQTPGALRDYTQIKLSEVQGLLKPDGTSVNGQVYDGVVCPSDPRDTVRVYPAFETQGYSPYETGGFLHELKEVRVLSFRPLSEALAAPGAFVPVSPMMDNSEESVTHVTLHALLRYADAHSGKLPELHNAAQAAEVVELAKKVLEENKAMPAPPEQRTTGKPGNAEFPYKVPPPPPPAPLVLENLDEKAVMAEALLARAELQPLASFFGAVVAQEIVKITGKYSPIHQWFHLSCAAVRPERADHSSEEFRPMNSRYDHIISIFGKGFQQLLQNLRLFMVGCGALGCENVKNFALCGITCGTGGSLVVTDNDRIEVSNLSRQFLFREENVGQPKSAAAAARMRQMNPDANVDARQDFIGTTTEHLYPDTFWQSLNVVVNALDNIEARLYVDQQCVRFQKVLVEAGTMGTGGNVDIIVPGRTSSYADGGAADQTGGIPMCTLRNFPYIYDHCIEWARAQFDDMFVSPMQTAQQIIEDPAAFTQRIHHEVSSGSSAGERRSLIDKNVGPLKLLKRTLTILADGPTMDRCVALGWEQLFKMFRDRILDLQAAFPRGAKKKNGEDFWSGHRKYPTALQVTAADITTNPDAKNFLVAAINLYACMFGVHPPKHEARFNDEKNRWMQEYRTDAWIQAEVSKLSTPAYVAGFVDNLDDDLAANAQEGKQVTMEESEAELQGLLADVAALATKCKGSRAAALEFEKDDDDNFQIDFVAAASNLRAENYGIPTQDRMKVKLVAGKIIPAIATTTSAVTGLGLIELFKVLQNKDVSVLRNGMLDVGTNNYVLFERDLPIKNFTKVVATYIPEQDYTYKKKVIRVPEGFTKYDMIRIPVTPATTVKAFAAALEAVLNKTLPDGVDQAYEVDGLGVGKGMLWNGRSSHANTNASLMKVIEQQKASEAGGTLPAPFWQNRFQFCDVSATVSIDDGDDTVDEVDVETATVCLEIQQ
In words: Leishmania donovani Ubiquitin Activating Enzyme (LdE1). The note with it: 30 µM. In kind it is functional.

Test [3] concerns the target AMP-activated protein kinase, AMPK (Homo sapiens) (UniProt P54646+O43741+P54619+Q9UGJ0+Q9Y478+Q13131+Q9UGI9). In words: AMP-dependent Kinase enzyme assay. An in vitro enzyme assay that detects ADP turnover that is directly proportional to AMPK activity. This uses naive AMPK that is activated during the assay with MK-8722. In kind it is functional. The note with it: 30 µM.

In test [4] the target is Sialic acid-binding Ig-like lectin 9 (Homo sapiens) (UniProt Q9Y336). In words: Hs-Siglec9 ALPHAscreen SOP 20170721. The note with it: 10 µM. For orientation: Alpha assays give light when donor and acceptor beads are brought close together.
Sequence of Sialic acid-binding Ig-like lectin 9 (Homo sapiens) (Q9Y336 whole entry): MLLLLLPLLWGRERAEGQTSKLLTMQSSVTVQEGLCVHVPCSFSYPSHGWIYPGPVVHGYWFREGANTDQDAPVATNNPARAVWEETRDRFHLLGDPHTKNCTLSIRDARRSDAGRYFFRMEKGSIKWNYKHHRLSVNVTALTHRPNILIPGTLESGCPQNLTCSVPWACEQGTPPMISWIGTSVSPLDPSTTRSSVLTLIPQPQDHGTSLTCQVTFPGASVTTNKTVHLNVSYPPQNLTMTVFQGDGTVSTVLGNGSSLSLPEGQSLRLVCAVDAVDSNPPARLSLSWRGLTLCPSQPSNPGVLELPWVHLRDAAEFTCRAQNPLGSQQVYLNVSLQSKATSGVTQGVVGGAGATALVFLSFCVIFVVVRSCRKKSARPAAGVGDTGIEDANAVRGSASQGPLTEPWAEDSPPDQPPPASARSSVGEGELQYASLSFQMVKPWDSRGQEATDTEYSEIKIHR
Another test deals with Trypanosoma cruzi. In words: Trypanosoma cruzi phosphomannomutase and mannose-1-phosphate guanylyltransferase assay. In kind it is functional. The note with it: 10 µM.
Test [5] has as its target T2, Arginase-2, mitochondrial (Homo sapiens) (UniProt P78540).
T2 sequence (whole entry): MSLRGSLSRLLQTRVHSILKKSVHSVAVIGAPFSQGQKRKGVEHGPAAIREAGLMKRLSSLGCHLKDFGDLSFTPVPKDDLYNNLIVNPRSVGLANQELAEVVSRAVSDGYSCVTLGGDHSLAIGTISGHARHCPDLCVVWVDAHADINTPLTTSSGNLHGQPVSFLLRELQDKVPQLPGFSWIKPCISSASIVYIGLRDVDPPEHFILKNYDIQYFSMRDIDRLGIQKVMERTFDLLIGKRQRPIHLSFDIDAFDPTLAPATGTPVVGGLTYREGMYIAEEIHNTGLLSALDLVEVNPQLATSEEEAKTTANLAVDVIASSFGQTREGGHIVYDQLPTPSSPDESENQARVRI
In words: in vitro enzyme assay to detect the production of urea directly proportional to the activity of Arginase II. Also: in the data most compounds retested in dose-response had high values. In kind it is functional. The note with it: 33.3 µM.

The target in test [6] is T3, Proteasome subunit beta (Trypanosoma cruzi) (UniProt O96673).
T3 sequence (whole entry): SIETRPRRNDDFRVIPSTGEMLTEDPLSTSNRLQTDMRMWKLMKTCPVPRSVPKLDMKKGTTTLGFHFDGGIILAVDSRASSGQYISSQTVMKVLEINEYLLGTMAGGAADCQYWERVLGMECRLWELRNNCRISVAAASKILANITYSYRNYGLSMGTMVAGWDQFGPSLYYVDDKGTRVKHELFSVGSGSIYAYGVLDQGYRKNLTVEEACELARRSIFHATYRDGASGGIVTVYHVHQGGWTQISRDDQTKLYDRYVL
In words: Trypanosoma cruzi proteasome chymotrypsin-like activity (TcProtChymo) assay. Also: in the data most compounds retested in dose-response had high values. In kind it is functional. The settings on record: 9.37 µM.

For another test, the species on record is Homo sapiens. In words: To identify inhibition of the IFN signalling (Jak-Stat) pathway via expression of an eGFP reporter gene under the control of an IFN-stimulated response element (ISRE) containing MxA promoter. The note with it: 30 µM. In kind it is functional. (In general: In a reporter assay the amount or activity of a reporter protein is the signal.)

The target of test [7] is T4, Tyrosyl-tRNA synthetase, putative (Trypanosoma cruzi (strain CL Brener)) (UniProt Q4DSP6).
T4 sequence (whole entry): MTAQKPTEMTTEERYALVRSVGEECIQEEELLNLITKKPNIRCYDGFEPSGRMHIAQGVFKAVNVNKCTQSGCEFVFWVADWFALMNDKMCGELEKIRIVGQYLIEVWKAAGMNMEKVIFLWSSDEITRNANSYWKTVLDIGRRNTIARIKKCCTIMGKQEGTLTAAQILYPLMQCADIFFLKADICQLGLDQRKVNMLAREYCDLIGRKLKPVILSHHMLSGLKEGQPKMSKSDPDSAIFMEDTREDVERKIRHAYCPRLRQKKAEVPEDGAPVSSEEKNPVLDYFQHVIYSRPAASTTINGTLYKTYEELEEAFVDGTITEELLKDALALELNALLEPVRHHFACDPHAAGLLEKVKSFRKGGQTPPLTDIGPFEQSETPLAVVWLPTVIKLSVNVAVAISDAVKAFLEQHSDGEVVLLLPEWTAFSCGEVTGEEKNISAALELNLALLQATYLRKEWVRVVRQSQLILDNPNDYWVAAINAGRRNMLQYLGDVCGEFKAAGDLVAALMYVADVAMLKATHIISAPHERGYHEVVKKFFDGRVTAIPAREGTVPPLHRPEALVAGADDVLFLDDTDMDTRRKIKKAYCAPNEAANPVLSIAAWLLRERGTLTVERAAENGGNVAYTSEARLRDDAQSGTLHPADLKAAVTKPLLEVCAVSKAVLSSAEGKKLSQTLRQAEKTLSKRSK
In words: Trypanosoma cruzi tyrosyl tRNA synthetase (TcYRS) _High Tyrosine SOP. Also: in the data most compounds retested in dose-response had high values. In kind it is functional. The note with it: 30 µM.

Test [8] addresses T4, Tyrosyl-tRNA synthetase, putative (Trypanosoma cruzi (strain CL Brener)). In words: Trypanosoma cruzi tyrosyl tRNA synthetase (TcYRS) SOP. In kind it is functional. The settings on record: 30 µM.
Test [9] addresses Chromo domain-containing protein 1 (Saccharomyces cerevisiae (strain ATCC 204508 / S288c) (Baker's yeast)) (UniProt P32657). In words: ScCHD-1 Enzyme Inhibition Assay. Also: in the data most compounds retested in dose-response had high values. In kind it is functional. The settings on record: 30 µM.

Sequence of Chromo domain-containing protein 1 (Saccharomyces cerevisiae (strain ATCC 204508 / S288c) (Baker's yeast)) (P32657 whole entry, the tested form may be a part): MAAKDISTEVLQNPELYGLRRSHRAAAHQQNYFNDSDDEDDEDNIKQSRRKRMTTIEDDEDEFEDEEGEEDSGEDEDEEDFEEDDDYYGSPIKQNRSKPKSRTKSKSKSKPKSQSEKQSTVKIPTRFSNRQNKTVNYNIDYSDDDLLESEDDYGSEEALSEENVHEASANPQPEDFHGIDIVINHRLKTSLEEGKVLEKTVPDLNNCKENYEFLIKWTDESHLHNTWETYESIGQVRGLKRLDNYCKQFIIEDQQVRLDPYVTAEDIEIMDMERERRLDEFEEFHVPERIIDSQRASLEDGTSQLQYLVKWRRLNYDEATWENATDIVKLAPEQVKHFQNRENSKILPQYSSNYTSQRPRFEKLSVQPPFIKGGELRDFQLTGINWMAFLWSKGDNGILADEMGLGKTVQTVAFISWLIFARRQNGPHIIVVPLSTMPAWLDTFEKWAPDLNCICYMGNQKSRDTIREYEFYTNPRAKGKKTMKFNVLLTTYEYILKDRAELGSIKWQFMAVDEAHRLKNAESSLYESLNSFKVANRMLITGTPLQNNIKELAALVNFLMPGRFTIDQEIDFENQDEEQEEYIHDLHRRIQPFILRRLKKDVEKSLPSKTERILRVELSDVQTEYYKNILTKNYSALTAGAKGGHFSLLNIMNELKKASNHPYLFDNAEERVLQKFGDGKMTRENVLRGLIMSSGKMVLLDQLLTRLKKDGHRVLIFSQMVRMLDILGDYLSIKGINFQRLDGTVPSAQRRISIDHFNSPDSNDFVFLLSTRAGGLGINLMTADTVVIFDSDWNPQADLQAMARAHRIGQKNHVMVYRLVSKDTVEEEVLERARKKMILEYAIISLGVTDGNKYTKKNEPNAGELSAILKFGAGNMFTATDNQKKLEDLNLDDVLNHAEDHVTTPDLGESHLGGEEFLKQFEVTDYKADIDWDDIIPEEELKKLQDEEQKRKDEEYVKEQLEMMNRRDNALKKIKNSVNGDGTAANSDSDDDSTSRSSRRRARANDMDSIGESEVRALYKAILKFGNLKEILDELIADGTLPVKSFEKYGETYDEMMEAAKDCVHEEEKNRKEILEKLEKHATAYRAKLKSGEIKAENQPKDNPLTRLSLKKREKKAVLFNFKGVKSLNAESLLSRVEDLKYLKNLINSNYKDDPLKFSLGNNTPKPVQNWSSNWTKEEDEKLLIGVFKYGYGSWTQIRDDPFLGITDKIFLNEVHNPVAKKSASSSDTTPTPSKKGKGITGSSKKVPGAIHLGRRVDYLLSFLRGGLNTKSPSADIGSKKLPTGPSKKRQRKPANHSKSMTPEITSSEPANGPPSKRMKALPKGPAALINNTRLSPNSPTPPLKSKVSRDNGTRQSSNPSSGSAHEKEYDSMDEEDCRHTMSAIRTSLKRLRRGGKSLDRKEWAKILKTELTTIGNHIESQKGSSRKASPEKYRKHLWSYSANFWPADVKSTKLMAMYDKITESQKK
Sequence of Protein translocase subunit SecA (Escherichia coli (strain K12)) (P10408 whole entry): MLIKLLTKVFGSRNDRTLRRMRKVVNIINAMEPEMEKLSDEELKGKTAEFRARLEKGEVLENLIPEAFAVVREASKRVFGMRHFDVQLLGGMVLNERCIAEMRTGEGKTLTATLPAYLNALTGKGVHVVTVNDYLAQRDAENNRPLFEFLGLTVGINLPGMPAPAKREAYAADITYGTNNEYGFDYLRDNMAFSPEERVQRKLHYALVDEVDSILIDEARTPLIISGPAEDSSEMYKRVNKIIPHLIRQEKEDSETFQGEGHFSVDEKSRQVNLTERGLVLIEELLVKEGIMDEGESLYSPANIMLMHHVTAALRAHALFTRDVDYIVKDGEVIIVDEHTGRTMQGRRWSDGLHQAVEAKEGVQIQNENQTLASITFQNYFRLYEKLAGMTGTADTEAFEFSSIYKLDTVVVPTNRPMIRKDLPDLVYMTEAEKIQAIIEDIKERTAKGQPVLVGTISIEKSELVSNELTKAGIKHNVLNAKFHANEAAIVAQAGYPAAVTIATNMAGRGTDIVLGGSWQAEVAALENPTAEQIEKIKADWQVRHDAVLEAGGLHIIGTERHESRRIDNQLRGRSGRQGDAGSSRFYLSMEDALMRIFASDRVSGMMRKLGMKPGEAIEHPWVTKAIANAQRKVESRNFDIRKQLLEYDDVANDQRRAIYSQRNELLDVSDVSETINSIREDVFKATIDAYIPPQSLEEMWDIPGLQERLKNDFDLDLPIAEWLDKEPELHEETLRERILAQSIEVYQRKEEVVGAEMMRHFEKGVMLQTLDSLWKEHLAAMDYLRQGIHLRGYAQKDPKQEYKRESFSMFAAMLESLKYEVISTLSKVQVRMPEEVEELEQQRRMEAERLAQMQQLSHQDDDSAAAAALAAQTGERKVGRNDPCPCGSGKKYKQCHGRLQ

With `O=C(c1cnn2c1OCCC2)N1CCN(C/C=C/c2ccccc2)CC1`, the Percent Effect in test [1] was -2.24%; in test [2] it was 7.79%; in test [3] it was 3.47%; in [4], 6.1%; with Trypanosoma cruzi, -1.28%; in [5], -5.81%. In addition, the Percent Effect was 8.88% in test [6]; 10.8% in the test filed under Homo sapiens; 5.29% in test [7]; 16.7% in [8]; -8.13% in test [9].
`Cc1nc(C)n(CC2CCCN(c3ncnc4sccc34)C2)n1` (stereo unspecified): the Percent Effect in test [1] was -2.59%; in test [2], 13.5%; in [3] it was -5.88%; in [4] it was -5.07%; with Trypanosoma cruzi it was -6.32%; in [5], 0.401%. The Percent Effect in test [6] is 9.91%; in the test filed under Homo sapiens it was 65.9%; in test [7], 6.4%; in [8], 16.1%; in test [9] it was -6.06%.
Turning to `Cn1cc(Br)c(=O)c(NS(=O)(=O)c2ccc(F)cc2)c1`, the Percent Effect in test [1] is -0.436%; in [2], 2.7%; in test [3], -1.93%; in test [4], 10.6%; in the test on Trypanosoma cruzi, 5.41%; in test [5] it was -0.476%. Besides, the Percent Effect in [6] was 10.5%; in the test listed under Homo sapiens it was 2.64%; in [7] it was 2.65%; in test [8], 12.2%; in test [9], -2.91%.
`Cc1noc([C@@H]2C[C@H]3OCC[C@H]3N(S(C)(=O)=O)C2)n1`: the Percent Effect in [1] is -1.89%; in [2] it was 11%; in test [3], -9.13%; in test [4], 8.3%; in the test with Trypanosoma cruzi it was 4.37%; in test [5] it was -1.6%. Besides, the Percent Effect in test [6] was 9.5%; in the test filed under Homo sapiens it was 1.34%; in test [7] it was 6.25%; in test [8], 8.64%; in [9], -4.65%.
With `Cc1cc2nc(SCC(=O)N3CCOCC3)n(CC(C)C)c(=O)c2[nH]1`, the Percent Effect in [1] is 2.16%; in [2] it was 13.2%; in [3] it was 2.03%; in test [4] it was -4.31%; in the test with Trypanosoma cruzi, -4.77%; in [5], 11.8%. Further, the Percent Effect was 18.3% in test [6]; -10.6% in the test listed under Homo sapiens; -1.06% in [7]; 10.4% in test [8]; -2.79% in [9].
On to `CC(=O)N(C)c1nc(CN2CCCCC2Cn2cncn2)cs1` (stereo unspecified), for which the Percent Effect was -8.24% in [1]; 7.79% in test [2]; -1% in [3]; 0.729% in test [4]; -5.99% with Trypanosoma cruzi; -1.42% in test [5]. The Percent Effect in [6] is 7.43%; in the test filed under Homo sapiens it was 27.8%; in test [7], 5.83%; in [8], 7.32%; in test [9] it was -6.12%.
As to `Cc1cc(C)cc(OCCC(=O)N2CCCC(n3cncn3)C2)c1` (stereo unspecified), the Percent Effect in [1] was -0.911%; in test [2] it was -8.11%; in test [3] it was 0.29%; in test [4] it was 4.17%; in the test on Trypanosoma cruzi it was 8.08%; in test [5], -5.73%. The Percent Effect is -5.21% in test [6]; 4.81% in the test listed under Homo sapiens; 0% in test [7]; 3.66% in test [8]; 1.95% in [9].
In the case of `CN(C)C(=O)N1CCN(C(=O)CCc2ccccc2)[C@H]2CS(=O)(=O)C[C@H]21`, the Percent Effect in test [1] was -0.417%; in test [2], 5.41%; in [3], -5.99%; in test [4], 6.47%; with Trypanosoma cruzi, 4.44%; in test [5], -2.86%. Also, the Percent Effect in test [6] is 15.3%; in the test listed under Homo sapiens it was 23.4%; in test [7], 8.99%; in test [8], 9.76%; in test [9] it was -2.21%.
Consider `CN(C)c1nc2c(c(=O)[nH]1)CCN(C(=O)c1cccc3nccnc13)C2`, for which the Percent Effect was 1.03% in test [1]; 18.2% in test [2]; -1.68% in test [3]; 4.82% in [4]; 1.87% with Trypanosoma cruzi; -33.1% in [5]. The Percent Effect in test [6] is 19.1%; in the test filed under Homo sapiens it was 29.3%; in test [7] it was 8.6%; in [8], 16.1%; in test [9], -3.03%.
`COCC(=O)N1CCCn2c(CN3CCCCC3)nnc2C1`: the Percent Effect is -0.412% in [1]; 11% in [2]; 1.87% in test [3]; 4.92% in [4]; -5.95% with Trypanosoma cruzi; -2.4% in test [5]. For the same compound, the Percent Effect in test [6] is 22.7%; in the test filed under Homo sapiens, 24%; in test [7] it was 7.29%; in test [8], 11.1%; in test [9] it was -5.31%.
Regarding `c1cncc(OCc2nnn3c2CN(Cc2ccsc2)CCC3)c1`, the Percent Effect in test [1] is -3.57%; in test [2], 2.67%; in [3] it was -0.385%; in test [4] it was 1.61%; with Trypanosoma cruzi, 7.72%; in [5] it was -48.2%. The Percent Effect in test [6] was 6.84%; in the test filed under Homo sapiens it was 1.38%; in test [7] it was -3.12%; in test [8] it was -5%; in [9], -5.39%.
